High-throughput results: PubChem BioAssay, National Center for Advancing Translational Sciences (NCATS)
DT40 TDP1 CPT: qHTS for Inhibitors of human tyrosyl-DNA phosphodiesterase 1 (TDP1): qHTS in cells in presence of CPT | chicken DT40 Tdp1-/-;hTDP1 cells + 20 nM CPT, ATP luminescence, 48 h | Potency, µM (highest dose often 46.2 µM), without a hit: top-dose activity change, negative = growth inhibition, usual class: inhibitors | actives 12% (n = 420,000); note: potency is the fitted concentration of half-maximal effect; nearly all actives have a fitted effect of over 55% in size
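Cell growth measured by CellTiter-Glo luminescence after a minimum 48 h, 37 C compound exposure with 20 nM CPT in Tdp1-knockout DT40 cells stably expressing hTDP1, seeded 400/well; qHTS titration format.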
IL-1B inflam inh: qHTS for Inhibitors of Inflammasome Signaling: IL-1-beta AlphaLISA Primary Screen. activity change, % at 57.5 µM. THP-1 LPS/ATP IL-1B secretion, AlphaLISA, 16 h; active compounds read low. actives 4.7% (n = 360,000). AID 743279, 2014; in the data active = activity change below about -50%; inconclusive = mostly about -30% to -49%
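Secreted IL-1B measured by AlphaLISA bead assay after 16 h compound exposure of THP-1 cells; compounds (final up to 57.5 uM) added 1 h before LPS (250 ng/mL) and ATP (1.25 mM) stimulation; lower signal means less secretion.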
VP16 counter: VP16 counterscreen qHTS for inhibitors of ROR gamma transcriptional activity | Potency, µM (titrated, usually from 53.6 µM), inactives show at the highest dose activity, negative = inhibition, hits mostly inhibitors | actives 3.5% (n = 310,000) | Drosophila S2 Gal4-VP16 UAS-luciferase, luminescence, 20 h;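 note: Gal4-VP16 expression switched on by copper sulfate through the metallothionein promoter; potency is the fitted concentration of half-maximal effect; nearly all actives have a fitted effect of over 50% in size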
RORg inh: qHTS for inhibitors of ROR gamma transcriptional activity | Nuclear receptor ROR-gamma (Mus musculus), P51450 | Drosophila S2 Gal4-RORgamma UAS-luciferase reporter, 20 h | Potency, µM (doses to about 53.6 µM), for inactives: top-dose activity change, negative = inhibition, usual class: inhibitors | actives 5.4% (n = 310,000) | AID 2551, 2010; note: potency is the fitted concentration of half-maximal effect; nearly all actives have a fitted effect of over 60% in size
Target sequence (P51450 whole entry, looked up, the tested form may be a part): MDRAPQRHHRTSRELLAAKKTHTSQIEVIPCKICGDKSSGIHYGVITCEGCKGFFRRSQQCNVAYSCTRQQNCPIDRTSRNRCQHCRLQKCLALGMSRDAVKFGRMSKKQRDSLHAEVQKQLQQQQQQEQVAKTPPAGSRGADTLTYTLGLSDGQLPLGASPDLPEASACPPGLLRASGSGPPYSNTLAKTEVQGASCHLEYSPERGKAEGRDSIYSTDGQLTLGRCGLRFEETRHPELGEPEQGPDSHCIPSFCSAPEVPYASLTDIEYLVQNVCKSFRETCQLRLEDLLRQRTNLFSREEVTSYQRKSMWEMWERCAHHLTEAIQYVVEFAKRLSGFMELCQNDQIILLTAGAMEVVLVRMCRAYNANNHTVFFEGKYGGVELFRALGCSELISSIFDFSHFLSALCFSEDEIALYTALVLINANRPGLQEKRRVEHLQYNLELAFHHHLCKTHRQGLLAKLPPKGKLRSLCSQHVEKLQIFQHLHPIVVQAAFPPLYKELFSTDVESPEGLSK
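In this cell-based reporter format, copper sulfate (700 uM final) drives Gal4–ROR gamma fusion expression from a metallothionein promoter in Drosophila Schneider cells; compounds preincubated 1 hr, reporter read after 20 hr at ambient temperature.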
TDP1 cell noCPT: qHTS for Inhibitors of human tyrosyl-DNA phosphodiesterase 1 (TDP1): qHTS in cells in absence of CPT | DT40 Tdp1-/- hTDP1 cells, no CPT, ATP luminescence, 48 h | Potency, µM (doses to about 46.2 µM), inactives show top-dose activity change, negative = growth inhibition, actives largely listed as inhibitors | actives 15% (n = 420,000) | AID 686978, 2013; note: potency is the fitted concentration of half-maximal effect; nearly all actives have a fitted effect of over 55% in size
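No-CPT arm: Tdp1-/-;hTDP1 DT40 cells (400/well) plus compounds, incubated ≥48 hr at 37 °C. Readout CellTiter-Glo luminescence.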
LDHA inh: qHTS assay for inhibitors of human lactate dehydrogenase | purified LDHA, NADH/diaphorase-resazurin fluorescence; active compounds read low | activity change, % (values are at about 110 or 230 µM) | actives 0.15% (n = 480,000) | AID 1347041, 2019; in the data active = activity change below about -30%; inconclusive = mostly about -25% to -30%;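 note: plate controls were DMSO wells for no effect and wells without enzyme for full effect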
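Remaining NADH was detected by diaphorase (0.133 mg/mL) converting 37 µM resazurin to fluorescent resorufin, read at 0 and 20 minutes. The preceding 5-minute room-temperature reaction used 2 nM LDHA, 0.2 mM sodium pyruvate and 0.06 mM NADH at pH 7.4.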
Active calls of the source: *; [ ] = dose if it differs, or a comment. Compounds with a hit are over-represented: about 18% of the library has one in this group of screens. Unless noted, calls come from the whole dose curve; as a rule, active = well fitted curve in the direction sought with a large enough effect; inconclusive = small, poorly fitted or top-dose-only effect, or another doubt; inactive = no such curve, though single readings can be large; an effect the other way counts as inactive or inconclusive. Unless noted, % is set by controls: 0 for no effect and ±100 for the full control effect.

How did COc1cccc2ccn(CC(=O)NC(C)c3ccccc3)c12 (stereo unspecified) do in these assays?
LDHA inh: -1.6

Results for CCc1nc(SCC(=O)Nc2ccccc2OC)c2c(C)c(C)sc2n1 ?
DT40 TDP1 CPT: inconclusive; IL-1B inflam inh: inconclusive; VP16 counter: -15.9%; RORg inh: 25.3%; TDP1 cell noCPT: 20.6µM*; LDHA inh: -2.1

Results for CCc1c(C)c(C#N)c2nc3ccccc3n2c1NC ?
DT40 TDP1 CPT: 9.8%; IL-1B inflam inh: 14.7; VP16 counter: 1.8%; RORg inh: 13.1%; TDP1 cell noCPT: -4.8%; LDHA inh: -11.6

Results for COc1ccc(/C=N/Nc2ccccn2)cc1OC ?
DT40 TDP1 CPT: inconclusive; IL-1B inflam inh: -14.8; VP16 counter: inconclusive; RORg inh: inconclusive; TDP1 cell noCPT: 16.4µM*; LDHA inh: 0.1

What do the screens show for `COc1ccccc1CNC(=O)CCn1c(=O)c2ccccc2n(CC(=O)Nc2ccc(C)cc2)c1=O`?
DT40 TDP1 CPT: inconclusive; TDP1 cell noCPT: inconclusive; LDHA inh: -10.3

Results for O=c1c2c(nc3c(-c4cccc(Br)c4)c[nH]n13)CCCC2 ?
DT40 TDP1 CPT: 16.4µM*; IL-1B inflam inh: -14.6; VP16 counter: 3.16µM*; RORg inh: 2.51µM*; TDP1 cell noCPT: -102.7%; LDHA inh: -0.3

What do the screens show for `COc1ccc2nc(N(CCN(C)C)C(=O)c3ccc4ncsc4c3)sc2c1`?
DT40 TDP1 CPT: -2.4%; IL-1B inflam inh: 18.3; TDP1 cell noCPT: -18.7%; LDHA inh: -1.7

Results for CC(=O)Nc1ccc2c(c1)C(=O)c1ccccc1C2=O ?
DT40 TDP1 CPT: inconclusive; IL-1B inflam inh: -6.3; VP16 counter: -13.7%; RORg inh: inconclusive; TDP1 cell noCPT: inconclusive; LDHA inh: 6.4

What do the screens show for `CCOC(=O)c1cn2nc(Oc3ccc(OC)cc3)ccc2n1`?
DT40 TDP1 CPT: inconclusive; IL-1B inflam inh: 3.5; VP16 counter: 17.5%; RORg inh: 27.4%; TDP1 cell noCPT: 6.51µM*; LDHA inh: -1.1

Results for O=C(COc1coc(CN2CCc3ccccc32)cc1=O)NCCc1ccccc1 ?
DT40 TDP1 CPT: inconclusive; IL-1B inflam inh: 8.6; TDP1 cell noCPT: 18.4µM*; LDHA inh: 4.9

How did COc1cccc(C(=O)Nc2ccccc2)c1 do in these assays?
DT40 TDP1 CPT: -0.6%; IL-1B inflam inh: -20.9; VP16 counter: 3.7%; RORg inh: 14.8%; TDP1 cell noCPT: -11.7%; LDHA inh: -9.3

How did Cc1cc(=O)oc2cc3occ(-c4ccc(-c5ccccc5)cc4)c3cc12 do in these assays?
LDHA inh: -0.8

What do the screens show for `O=c1[nH][nH]c(-c2ccccc2O)c1C(C[N+](=O)[O-])c1ccccc1` (stereo unspecified)?
DT40 TDP1 CPT: 4.61µM*; IL-1B inflam inh: 1.9; VP16 counter: inconclusive; RORg inh: -14.0%[10 µM]; TDP1 cell noCPT: 5.17µM*; LDHA inh: 4.7

How did O=C(CSc1nnc(-c2ccc(Cl)cc2)n1Cc1ccco1)NCc1ccc2c(c1)OCO2 do in these assays?
DT40 TDP1 CPT: inconclusive; IL-1B inflam inh: -22.6; VP16 counter: -14.0%; RORg inh: inconclusive; TDP1 cell noCPT: 25.9µM*; LDHA inh: -3.2

Results for CCC1CCc2sc(C(=O)NCC(c3ccc(OC)cc3)N3CCOCC3)cc2C1 (stereo unspecified) ?
DT40 TDP1 CPT: 23.1µM*; IL-1B inflam inh: -17.3; TDP1 cell noCPT: 13µM*; LDHA inh: 3.2

Results for Cc1cccc(NC(=O)CSc2nnc(NC(=O)C3CC3)s2)c1C ?
DT40 TDP1 CPT: -1.9%; IL-1B inflam inh: 5.5; VP16 counter: -6.7%; RORg inh: -1.5%; TDP1 cell noCPT: -17.0%; LDHA inh: -7.6

How did CC(C)CC(NC(N)=O)C(=O)OCC(=O)Nc1ccc(OC(F)F)cc1 (stereo unspecified) do in these assays?
DT40 TDP1 CPT: 23.1µM*; IL-1B inflam inh: -14.1; VP16 counter: 5.0%; RORg inh: 18.3%; TDP1 cell noCPT: inconclusive; LDHA inh: -5.6

How did O=C(NNc1cccc(Cl)n1)Nc1ccccc1 do in these assays?
DT40 TDP1 CPT: 0.7%; IL-1B inflam inh: -9.6; VP16 counter: 1.2%; RORg inh: 10.0%; TDP1 cell noCPT: -15.5%; LDHA inh: 3.6

What do the screens show for `CC(C)(C)c1ccc(NC(=O)c2ccc(C(F)(F)F)nc2)cc1`?
LDHA inh: 3.9

Results for COc1cccc(-c2nnc(SCC(=O)N3CCCc4ccccc43)o2)c1 ?
DT40 TDP1 CPT: -4.6%; IL-1B inflam inh: 8.7; VP16 counter: -10.0%; RORg inh: 7.8%; TDP1 cell noCPT: -14.1%; LDHA inh: -4.0

How did Cc1c(C)c2c(OCC(=O)NCc3ccccn3)cc3c(c2oc1=O)CCC(C)(C)O3 do in these assays?
DT40 TDP1 CPT: 14.6µM*; IL-1B inflam inh: inconclusive; VP16 counter: -1.1%; RORg inh: 27.4%; TDP1 cell noCPT: 16.4µM*; LDHA inh: -7.6

What do the screens show for `O=C(Nc1ccccn1)C(c1ccccc1)c1ccccc1`?
DT40 TDP1 CPT: 14.6µM*; IL-1B inflam inh: 32.7; TDP1 cell noCPT: 20.6µM*; LDHA inh: 1.3

Results for CC(C)(CNC(=O)c1cccc2ccccc12)CNC(=O)c1cccc2ccccc12 ?
LDHA inh: 9.5

How did CCOc1cccc(C(N)=S)c1 do in these assays?
LDHA inh: -2.6

How did COc1ccc(-c2cc(C(=O)N3CCN(c4ccccc4)CC3)c3ccccc3n2)cc1 do in these assays?
DT40 TDP1 CPT: 3.26µM*; IL-1B inflam inh: 96.8; VP16 counter: -5.1%; RORg inh: 33.3%; TDP1 cell noCPT: 4.61µM*; LDHA inh: -0.8

What do the screens show for `Cc1cccc(-c2nc3scc(CCNS(=O)(=O)c4ccc(F)cc4C)n3n2)c1`?
DT40 TDP1 CPT: inconclusive; TDP1 cell noCPT: 16.4µM*; LDHA inh: 5.5

What do the screens show for `CCOC(=O)[C@]12CCC=C1N(Cc1ccc(Cl)cc1Cl)C(=O)[C@H](CC(=O)NCc1ccc(OC)c(OC)c1)C2`?
DT40 TDP1 CPT: 16.4µM*; IL-1B inflam inh: -21.6; TDP1 cell noCPT: inconclusive; LDHA inh: 2.6

How did CCCc1ccc2oc(C(=O)N(C)CCn3ccnc3C)c(C)c2c1 do in these assays?
DT40 TDP1 CPT: 20.6µM*; IL-1B inflam inh: 9.2; VP16 counter: -7.9%; RORg inh: -13.7%; TDP1 cell noCPT: 13µM*; LDHA inh: -2.3

How did CC1CCC(C(C)C)C(OCC(O)CN2CCCC(C)C2)C1 (stereo unspecified) do in these assays?
DT40 TDP1 CPT: inconclusive; IL-1B inflam inh: 0.0; VP16 counter: 6.2%; RORg inh: -10.6%; TDP1 cell noCPT: inconclusive; LDHA inh: -3.0
